Laboratory results as given in the supplement of paper PMC10127200.
Counter-ions that a name gives are not always drawn.

What was measured:
Experiment in all cases: Euclidean distance of Cell Painting phenotypic profile (signed KS, 77 features) to DMSO centroid (dimensionless distance); 5 or 10 uM (library dependent); higher = stronger phenotypic change vs DMSO (phenoactivity)
Conditions in all cases: 48 h
786-O = system: 786-O
In short: (§1)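 Five cancer lines, together with a healthy fibroblast line, received library compounds for 48 h at a library-dependent 10 or 5 uM and 0.1% DMSO final. Harmony then derived 77 features from confocal 20X images (9 fields/well) of the stained cells, scoring each as a signed Kolmogorov-Smirnov statistic against same-plate vehicle wells. After plate-position correction, correlation weighting and replicate averaging at the top dose, phenoactivity was taken as each profile's Euclidean distance to the median vehicle profile.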

A549 = system: A549
In short: as §1

DU145 = system: DU145
In short: as §1

FB = system: FB
In short: as §1

HEPG2 = system: HEPG2
In short: as §1

OVCAR4 = system: OVCAR4
In short: as §1

## Nc1nc(Nc2ccc(S(N)(=O)=O)cc2)nn1C(=O)c1c(F)cccc1F
786-O
  Euclidean distance: 1.27
A549
  Euclidean distance: 1.64
DU145
  Euclidean distance: 1.5
FB
  Euclidean distance: 0.817
HEPG2
  Euclidean distance: 1.7
OVCAR4
  Euclidean distance: 1.05

## O=C(O)CCn1c2c(c3ccccc31)C[C@H](NS(=O)(=O)c1ccc(F)cc1)CC2 [Ramatroban]
786-O
  Euclidean distance: 0.593
A549
  Euclidean distance: 0.487
DU145
  Euclidean distance: 0.969
FB
  Euclidean distance: 0.538
HEPG2
  Euclidean distance: 1.42
OVCAR4
  Euclidean distance: 0.778

## COc1cc(Nc2ncc(F)c(Nc3ccc4c(n3)NC(=O)C(C)(C)O4)n2)cc(OC)c1OC
786-O
  Euclidean distance: 1.65
A549
  Euclidean distance: 3.73
DU145
  Euclidean distance: 2.9
FB
  Euclidean distance: 3.35
HEPG2
  Euclidean distance: 1.78
OVCAR4
  Euclidean distance: 2.24

## Clc1ccc(C(Cn2ccnc2)OCc2ccc(Sc3ccccc3)cc2)c(Cl)c1 (centres undefined) [Fenticonazole Nitrate]
786-O
  Euclidean distance: 1.13
A549
  Euclidean distance: 0.887
DU145
  Euclidean distance: 1.51
FB
  Euclidean distance: 1.21
HEPG2
  Euclidean distance: 2.16
OVCAR4
  Euclidean distance: 1.35

## COc1c(C)cnc(Cn2cnc3c(Cl)nc(N)nc32)c1C
786-O
  Euclidean distance: 3.02
A549
  Euclidean distance: 3.08
DU145
  Euclidean distance: 3.08
FB
  Euclidean distance: 3.34
HEPG2
  Euclidean distance: 4.24
OVCAR4
  Euclidean distance: 3.08

## CC1=C[C@H]2C(=O)O[C@H]3C[C@@H](C/C=C(\C)C[C@@H](C)/C=C/C=C4\CO[C@H](/C1=N\O)[C@@]42O)O[C@@]1(CC[C@H](C)[C@@H](C)O1)C3.CC[C@H]1O[C@]2(CC[C@@H]1C)C[C@@H]1C[C@@H](C/C=C(\C)C[C@@H](C)/C=C/C=C3\CO[C@@H]4/C(=N\O)C(C)=C[C@@H](C(=O)O1)[C@]34O)O2 [Milbemycin Oxime]
786-O
  Euclidean distance: 0.91
A549
  Euclidean distance: 0.957
DU145
  Euclidean distance: 0.954
FB
  Euclidean distance: 1.3
HEPG2
  Euclidean distance: 0.456
OVCAR4
  Euclidean distance: 1.11

## Cc1nc2n(c(=O)c1CCN1CCC(c3noc4cc(F)ccc34)CC1)CCCC2 [Risperidone]
786-O
  Euclidean distance: 1.21
A549
  Euclidean distance: 0.71
DU145
  Euclidean distance: 0.723
FB
  Euclidean distance: 1.08
HEPG2
  Euclidean distance: 0.51
OVCAR4
  Euclidean distance: 0.674

## C[N+]1(C)CCC(=C(c2ccccc2)c2ccccc2)CC1 [Diphemanil Methylsulfate]
786-O
  Euclidean distance: 1.08
A549
  Euclidean distance: 0.915
DU145
  Euclidean distance: 1.02
FB
  Euclidean distance: 0.946
HEPG2
  Euclidean distance: 0.465
OVCAR4
  Euclidean distance: 1.83

## C/C(=C\C(=O)Nc1ccccc1C(=O)O)c1ccc2ccccc2c1
786-O
  Euclidean distance: 0.939
A549
  Euclidean distance: 1.46
DU145
  Euclidean distance: 1.76
FB
  Euclidean distance: 1.59
HEPG2
  Euclidean distance: 0.714
OVCAR4
  Euclidean distance: 0.731

## CC1=C(C(=O)OC2CCCCC2)C(c2ccc([N+](=O)[O-])cc2)C2=C(CC(C)(C)CC2=O)N1 (centres undefined)
786-O
  Euclidean distance: 2.98
A549
  Euclidean distance: 3.4
DU145
  Euclidean distance: 1.52
FB
  Euclidean distance: 2.71
HEPG2
  Euclidean distance: 2.03
OVCAR4
  Euclidean distance: 2.99

## CCCc1nc(C(C)(C)O)c(C(=O)O)n1Cc1ccc(-c2ccccc2-c2nnn[nH]2)cc1 [Olmesartan]
786-O
  Euclidean distance: 1.21
A549
  Euclidean distance: 0.9
DU145
  Euclidean distance: 1.57
FB
  Euclidean distance: 0.802
HEPG2
  Euclidean distance: 0.353
OVCAR4
  Euclidean distance: 1.32

## CC(=O)O[C@@]12CO[C@@H]1C[C@H](O)[C@@]1(C)C(=O)[C@H](O)C3=C(C)[C@@H](OC(=O)[C@H](O)[C@@H](NC(=O)OC(C)(C)C)c4ccccc4)C[C@@](O)([C@@H](OC(=O)c4ccccc4)[C@H]21)C3(C)C [Docetaxel Trihydrate]
786-O
  Euclidean distance: 3.61
A549
  Euclidean distance: 3.08
DU145
  Euclidean distance: 3.17
FB
  Euclidean distance: 2.26
HEPG2
  Euclidean distance: 2.15
OVCAR4
  Euclidean distance: 2.49

## CC(CCc1ccc(O)cc1)NCC(O)c1ccc(O)cc1 (centres undefined) [Ractopamine HCl]
786-O
  Euclidean distance: 0.802
A549
  Euclidean distance: 0.83
DU145
  Euclidean distance: 0.987
FB
  Euclidean distance: 1.14
HEPG2
  Euclidean distance: 0.522
OVCAR4
  Euclidean distance: 1.07

## c1cncc(CN2CCC(n3ncc4c(N5CCOCC5)nc(-c5ccc6[nH]ccc6c5)nc43)CC2)c1
786-O
  Euclidean distance: 4.57
A549
  Euclidean distance: 4.67
DU145
  Euclidean distance: 4.08
FB
  Euclidean distance: 4.59
HEPG2
  Euclidean distance: 3.78
OVCAR4
  Euclidean distance: 3.57

## CC(C(=O)O)c1cccc(Oc2ccccc2)c1 (centres undefined) [Fenoprofen Calcium]
786-O
  Euclidean distance: 0.95
A549
  Euclidean distance: 0.634
DU145
  Euclidean distance: 0.599
FB
  Euclidean distance: 0.997
HEPG2
  Euclidean distance: 1.16
OVCAR4
  Euclidean distance: 1.97

## CCN(CCCCOC(=O)c1ccc(OC)c(OC)c1)C(C)Cc1ccc(OC)cc1 (centres undefined) [Mebeverine Hydrochloride]
786-O
  Euclidean distance: 0.875
A549
  Euclidean distance: 1.21
DU145
  Euclidean distance: 1.06
FB
  Euclidean distance: 1.29
HEPG2
  Euclidean distance: 0.855
OVCAR4
  Euclidean distance: 1.91

## CC[C@H]1OC(=O)[C@@](C)(F)C(=O)[C@H](C)[C@@H](O[C@@H]2O[C@H](C)C[C@H](N(C)C)[C@H]2O)[C@](C)(OC)C[C@@H](C)C(=O)[C@H](C)[C@H]2N(CCCCn3cc(-c4cccc(N)c4)nn3)C(=O)O[C@]12C [Solithromycin]
786-O
  Euclidean distance: 1.63
A549
  Euclidean distance: 1.89
DU145
  Euclidean distance: 1.57
FB
  Euclidean distance: 1.86
HEPG2
  Euclidean distance: 2.27
OVCAR4
  Euclidean distance: 0.99

## O=C(/C=C/c1ccc(O)c(O)c1)O[C@@H]1C[C@](O)(C(=O)O)C[C@@H](O)[C@H]1O [Chlorogenic Acid]
786-O
  Euclidean distance: 1.05
A549
  Euclidean distance: 1.05
DU145
  Euclidean distance: 1.38
FB
  Euclidean distance: 1.17
HEPG2
  Euclidean distance: 1.21
OVCAR4
  Euclidean distance: 1.15

## CCCCCCCCOc1ccccc1C(=O)Nc1ccc(C(=O)OCC[N+](C)(CC)CC)cc1 [Otilonium Bromide]
786-O
  Euclidean distance: 1.03
A549
  Euclidean distance: 1.09
DU145
  Euclidean distance: 1.91
FB
  Euclidean distance: 1.24
HEPG2
  Euclidean distance: 1.11
OVCAR4
  Euclidean distance: 1.03
